LAP4 TOR yeast = modulators of LAP4-GFP expression in yeast, primary screen, S. cerevisiae, multiplex flow cytometry, MLPCN library; 3 h; median GFP as percent of DMSO wells; GFP response vs DMSO, % at 10 µM; hit rate 0.34% among 320,000; AID 2023, 2009;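 active = GFP response vs DMSO above a set limit, about the screen mean plus 3 SD, cut at about 150% in these data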
MEP2 TOR yeast = modulators of MEP2-GFP levels in yeast, primary screen, S. cerevisiae, multiplex flow cytometry, MLPCN library. S. cerevisiae MEP2-GFP strain, 3 h; 100% = DMSO control level. GFP response vs DMSO, % at 10 µM. hit rate 0.51% among 330,000;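 active = GFP response versus DMSO above a set limit, roughly screen mean plus 3 SD, cut at about 180% in these data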;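 also: median GFP fluorescence of the barcode-gated MEP2-GFP cells per well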
RPL19A TOR yeast = RPL19A-GFP expression modulators in yeast, primary screen, cell-based, S. cerevisiae, multiplex flow cytometry, MLPCN; S. cerevisiae RPL19A-GFP strain, 3 h; active compounds read low; percent response vs DMSO, % at 10 µM; hit rate 0.3% among 330,000; AID 2025, 2009;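 active = percent response vs DMSO below 50%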;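 also: median channel GFP fluorescence of the barcoded RPL19A-GFP strain; lower means less RPL19A-GFP as with rapamycin TOR inhibition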
CIT2-GFP yeast = modulators of CIT2-GFP expression in yeast, primary screen, S. cerevisiae, GFP fusion, multiplex flow cytometry, MLPCN library. S. cerevisiae CIT2-GFP strain, 3 h; 100 means same as DMSO wells. hit rate 0.065% among 320,000. AID 2029, 2009. GFP response vs DMSO, % at 10 µM;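 active = GFP response relative to DMSO above a set limit, near the screen mean plus 3 SD, cut at about 150% in these data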;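 also: ratio of well median GFP fluorescence to mean of DMSO wells on the plate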
AGP1 TOR yeast = modulators of AGP1-GFP expression in yeast TOR pathway, primary screen, cell-based, multiplex flow cytometry, S. cerevisiae, MLPCN library; hit rate 0.02% among 320,000; GFP response vs DMSO, % at 10 µM; 3 h; GFP as percent of DMSO wells; AID 2066, 2009;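 active = GFP response relative to DMSO above a set limit, near screen average plus 3 SD, cut at about 150% in these data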;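 also: median GFP channel fluorescence of the gated AGP1 strain per well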
LAP4 cherry2 = LAP4-GFP expression modulators in yeast, confirmation, cell-based, second cherry pick, flow cytometry | hit rate 20% among 590 | shares compounds with LAP4 TOR yeast | S. cerevisiae LAP4-GFP strain, 3 h | GFP response vs DMSO, % at 10 µM;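 active = GFP signal as percent of the solvent control above about 150%, meaning raised reporter expression, limit read from the data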
MEP2 cherry2 = modulators of MEP2-GFP levels in yeast, confirmation, S. cerevisiae, flow cytometry GFP, second cherry picks | S. cerevisiae MEP2-GFP strain, 3 h | shares compounds with LAP4 TOR yeast | GFP response vs DMSO, % at 10 µM | hit rate 10% among 590;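 active = GFP signal above 150% of the solvent control wells, that is a rise of more than half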;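 also: median channel GFP fluorescence of all gated yeast cells per well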
RPL19A GFP CP2 = RPL19A-GFP modulators in TOR pathway yeast, confirmation, cell-based, S. cerevisiae, flow cytometry, second cherry pick; shares compounds with LAP4 TOR yeast; S. cerevisiae RPL19A-GFP strain, 3 h; active compounds read low; 100% means same as DMSO wells; GFP response vs DMSO, % at 10 µM; hit rate 3% among 590;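 active = under 65% GFP response relative to DMSO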;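 also: median GFP channel fluorescence per well over the all cells gate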
CIT2 GFP CP2 = modulators of CIT2-GFP expression in yeast, confirmation, flow cytometry, second cherry pick, single plex; shares compounds with LAP4 TOR yeast; S. cerevisiae CIT2-GFP strain, 3 h; DMSO control wells read 100%; GFP response vs DMSO, % at 10 µM; hit rate 8% among 590; AID 2624, 2010;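 active = GFP response vs DMSO above about 150%, limit read from the data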;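 also: median green fluorescence per well over all gated yeast cells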
AGP1 GFP CP2 = AGP1-GFP expression modulators, hit retest, confirmation, cell-based, flow cytometry, S. cerevisiae, cherry pick set 2; shares compounds with LAP4 TOR yeast; S. cerevisiae AGP1-GFP strain, 3 h; percent response vs DMSO, % at 10 µM; 590 tested, under 10 active;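 active = over 150 percent of DMSO response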;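 also: median GFP channel fluorescence over all cells without mother daughter split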
Yeast autofluor = compound autofluorescence in yeast s288c, dose response, artefact control for yeast TOR pathway GFP screen, s288c strain. shares compounds with LAP4 TOR yeast. S. cerevisiae s288c, 520 nm autofluorescence, flow cytometry, 3 h; active compounds read high; zero means same as solvent-only cells. fluorescence change (kMESF span) at 33 µM. 610 tested, under 10 active. AID 2757, 2010;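 active = fluorescence span over the dose series, or activity score, above about 33, limit read from the data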
s288c autofl DR = autofluorescence of compounds in yeast s288c, dose response, artefact control for yeast TOR pathway GFP screen, primary hits, KU SAR, s288c parental | shares compounds with LAP4 TOR yeast | S. cerevisiae s288c parental, compound autofluorescence, flow cytometry, 3 h | fluorescence change (span) at 33 µM | 110 tested, under 10 active | AID 488829, 2010;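 active = fluorescence change span, or the activity score built from it, above 25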
TORC1 bypass gr = wild-type yeast growth inhibition sparing TORC1 bypass cells, mechanism study for yeast TOR pathway GFP screen, BY4741 wild type, TORC1 bypass strain; shares compounds with LAP4 TOR yeast; S. cerevisiae BY4741 spot growth rating, 48-72 h; active compounds read low; growth rating (0-3) at 30 µM; 120 tested, under 10 active; AID 504456, 2011;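 active = growth rating at most 1 for wild type yeast while the TORC1 bypass strain still grows fully, rated 3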
Large screens that a line does not name were inactive (follow-up assays come after a bar, where shown). This is a sample that favours compounds with a hit; in the whole collection about 0.92% have one here.

Cc1nn2c(NCc3ccccn3)c3c(nc2c1-c1ccccc1)CCC3	LAP4 TOR yeast 151.6 | Yeast autofluor inactive
CCOc1ccc(CCNC(=O)c2cc(-c3ccccc3)c(N3CCOCC3)s2)cc1OCC	none
CC(=O)Nc1ccc(CN2CCCC(C(=O)c3ccc(C(F)(F)F)cc3)C2)cc1 (configuration not stated)	none
N#Cc1cccc(NC(=O)CCc2ccc(S(=O)(=O)N3CCOCC3)cc2)c1	none
CC1=CC(=O)c2ccccc2C1=O	none
Cc1nnc(NC(=O)c2oc3ccccc3c2C)s1	none
CCOC(=O)c1sc(Nc2ccccc2Cl)nc1C	none | LAP4 cherry2 inactive | MEP2 cherry2 inactive | RPL19A GFP CP2 inactive | CIT2 GFP CP2 inactive | AGP1 GFP CP2 inactive
CCCc1c(O)nc(SCCN(CC)CC)n(C(=O)c2ccccc2)c1=O	MEP2 TOR yeast 248, RPL19A TOR yeast 36 | LAP4 cherry2 inactive | MEP2 cherry2 inactive | RPL19A GFP CP2 inactive | CIT2 GFP CP2 inactive | AGP1 GFP CP2 inactive
O=C1C=CC(=O)N1Cc1ccccc1	LAP4 TOR yeast 159.2 | LAP4 cherry2 inactive | MEP2 cherry2 inactive | RPL19A GFP CP2 inactive | CIT2 GFP CP2 inactive | AGP1 GFP CP2 inactive
CN(C)c1nc(C#N)nc(N(C)C)n1	none
O=C(c1cc(O)c(O)c([N+](=O)[O-])c1)c1ccccc1F	LAP4 TOR yeast 151 | LAP4 cherry2 inactive | MEP2 cherry2 inactive | RPL19A GFP CP2 inactive | CIT2 GFP CP2 inactive | AGP1 GFP CP2 inactive
O=S(=O)(Nc1ccc(Cl)cn1)c1ccc(F)cc1	none
O=C(OCC(=O)N1CCN(C(=O)c2ccco2)CC1)c1cc(-c2ccc(Cl)c(Cl)c2Cl)nc2ccccc12	none | Yeast autofluor inactive
CS(=O)(=O)c1ccc(Sc2nc3ccccc3s2)c([N+](=O)[O-])c1	none
COc1ccc(C(=O)OCC(=O)NC2CCCC2)c(OC)c1	none
O=C1C2CC=CCC2C(=O)N1Cc1ccccc1 (configuration not stated)	none
O=C(NCc1ccc2c(c1)OCO2)C1CC(=O)N(c2ccc(Cl)cc2)C1 (configuration not stated)	none
O=c1cc(C(F)(F)F)[nH]c2ccc(OC(F)(F)F)cc12	none | LAP4 cherry2 inactive | MEP2 cherry2 inactive | RPL19A GFP CP2 inactive | CIT2 GFP CP2 inactive | AGP1 GFP CP2 inactive
O=S(=O)(c1ccc(Br)s1)N1CCN(CCc2ccccc2)CC1	none
O=[N+]([O-])c1cc(CN2CCCC2)c2cccnc2c1O	none
O=C1ON=C(c2ccccc2)/C1=C\c1ccco1	LAP4 TOR yeast 219 | Yeast autofluor inactive | s288c autofl DR inactive | TORC1 bypass gr inactive
COc1ccc2c(c1)c1nnc(SC)nc1n2C	none | LAP4 cherry2 inactive | MEP2 cherry2 inactive | RPL19A GFP CP2 53 | CIT2 GFP CP2 inactive | AGP1 GFP CP2 inactive | Yeast autofluor inactive
CCN(CC)S(=O)(=O)c1ccc(Oc2ccccc2)cc1	none (no result: AGP1 TOR yeast)
C=CCN1C(=O)c2ccc(C(=O)N3CCC(C(N)=O)CC3)cc2C1=O	CIT2-GFP yeast inconclusive
CN(C)c1oc(/C=C/c2cccs2)nc1S(=O)(=O)c1ccccc1	none | LAP4 cherry2 inactive | MEP2 cherry2 inactive | RPL19A GFP CP2 inactive | CIT2 GFP CP2 inactive | AGP1 GFP CP2 inactive
CCCCC1OC23CCCCC2C(C#N)(C(=N)O3)C1(C#N)C#N (configuration not stated)	MEP2 TOR yeast 189 | Yeast autofluor inactive

Source: PubChem BioAssay (NMMLSC)
